# Laboratory results reported in PubChem BioAssay.
# Several values for one entry are separate records, joined by “and”; a condition that tells them apart may be missing. Equal values may be shown once. Activity calls are given as the source filed them. Unless noted, no rule for the calls is given here.
# Assays:
# [1] = tested on: Wnt5a (protein binding on small-molecule microarray); test: Wnt5a binders on small-molecule microarray, primary screen, biophysical, 635/667 nm fluorescence (AID 1142); conditions: 635 nm fluorescence, higher = more signal;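 also: fluorescence read at 667 nm with signal to noise per printed feature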
# [2] = cell viability in Huh7 cells, primary screen, cytotoxicity control for HCV replication inhibitor project, CellTiter-Glo luminescence, basal, 48 h (AID 1143); conditions: Huh7 HCV replicon, higher = more signal, called active from +8 up or from −8 down;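 also: Huh7 hepatoma cells carrying a hepatitis C replication reporter with no stimulus; test concentration not given here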
# [3] = P. aeruginosa biofilm formation inhibitors, primary screen, PAO1 strain, BacTiter-Glo luminescence, LB-PBS (AID 1144); conditions: 12 h, higher = more signal
# [4] = CREB reporter modulators without forskolin, primary screen, cell-based, PC12, CRE-LacZ reporter, unstimulated (AID 1145); conditions: no forskolin, luminescence, 4.5 h, higher = more signal, called active from +8 up or from −8 down
# [5] = CREB reporter modulators under forskolin, primary screen, cell-based, PC12, CRE-LacZ reporter, forskolin-stimulated (AID 1146); conditions: luminescence, 4.5 h, higher = more signal, called active from +8 up or from −8 down;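 also: PC12 cells with 6xCRE LacZ reporter stimulated by forskolin 10 µM; beta-galactosidase reporter signal reflecting CREB driven transcription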
# [6] = biological target: Streptavidin (Streptomyces avidinii) (UniProt P22629); test: streptavidin binders on small-molecule microarray, primary screen, artefact control for SMM compound annotation, biophysical, 635/667 nm fluorescence (AID 1147); conditions: streptavidin binding, higher = more signal;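 also: signal reflects streptavidin binding to arrayed compounds as a control protein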
# [7] = small-molecule binders of probe aInhba, primary screen, biochemical, small-molecule microarray, 635/667 nm fluorescence (AID 1148); conditions: higher = more signal;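 also: score merges 667nm spot fluorescence with signal-to-noise for antibody binding to printed compounds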
# Torsin-1A (Homo sapiens) [8] = biological target: Torsin-1A (Homo sapiens) (UniProt O14656); test: torsin A binders from cell lysate, primary screen, small-molecule microarray, wild-type, 635/667 nm (AID 1149); conditions: COS7 hTOR1A-WT lysate, 635 nm fluorescence, higher = more signal
# Torsin-1A (Homo sapiens) [9] = biological target: Torsin-1A (Homo sapiens) (UniProt O14656); test: small-molecule binders of mutant TOR1A in lysate, primary screen, cell lysate, small-molecule microarray, COS7 lysate, 635/667 nm fluorescence (AID 1150); conditions: COS7 hTOR1A mutant lysate, 635 nm fluorescence, higher = more signal;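 also: score pools 667 nm emission and signal to noise measuring lysate protein binding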
# [10] = tested on: Sonic hedgehog protein (Shh); test: small-molecule binders of Shh protein, primary screen, biochemical, small-molecule microarray, 635/667 nm fluorescence (AID 1151); conditions: small-molecule microarray binding, 635 nm fluorescence; higher = more signal;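 also: Shh protein binding to compounds spotted on small-molecule microarray slides; score combines spot fluorescence intensity with signal-to-noise across triplicate slides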
# [11] = E. coli DRC41 culture turbidity changes, primary screen, E. coli filamentation inducer project, strain DRC41, OD650, 48 h (AID 1152);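 also: E. coli MC1000 strain DRC41 lacking acrAB efflux pump and sulA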; conditions: E. coli DRC41 (acrAB sulA), higher = more signal, called active from +8 up or from −8 down
# [12] = small-molecule binders of probe aLefty1, primary screen, biochemical, small-molecule microarray, 635/667 nm fluorescence (AID 1153); conditions: higher = more signal;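 also: score merges spot fluorescence with signal-to-noise ratio from the scanned slide images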
# [13] = PSAC antagonists in infected red cells, primary screen, cell-based, P. falciparum Indochina, OD700, 1 h (AID 1154); conditions: P. falciparum Indochina infected RBC osmotic lysis, higher = more signal, called active from +8 up or from −8 down
# [14] = PSAC antagonists in infected red cells, primary screen, cell-based, P. falciparum Indochina, OD700, 2 h (AID 1155);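 also: lysis reports solute entry through the parasite surface anion channel PSAC; channel blockers reduce lysis of infected cells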; conditions: P. falciparum Indochina infected erythrocytes, osmotic lysis OD700; higher = more signal, called active from +8 up or from −8 down
# [15] = osmotic lysis modulators in infected erythrocytes, primary screen, PSAC antagonist project, cell-based, P. falciparum Indochina, OD700, 3 h (AID 1156); conditions: higher = more signal, called active from +8 up or from −8 down
# [16] = PSAC antagonists in infected red cells, primary screen, cell-based, P. falciparum Indochina, OD700, 18 h (AID 1157); conditions: P. falciparum Indochina infected erythrocytes, osmotic lysis OD700, 18 h; higher = more signal, called active from +8 up or from −8 down
# [17] = modulators of S6 phosphorylation in cells, primary screen, cell-based, A549, cytoblot, luminescence, serum-stimulated (AID 1158); conditions: A549 phospho-S6 cytoblot, 5 h, higher = more signal;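 also: serum-stimulated A549 lung adenocarcinoma cells; signal is phosphorylated S6 detected by cytoblot immunostaining with HRP secondary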
# [18] = biological target: NADPH oxidase 2 (Homo sapiens) (UniProt P04839); test: NOX2-dependent H2O2 signal modulators, primary screen, NOX inhibitor project, cell-based, HEK293-NOX2, PMA-stimulated, Amplex Red fluorescence (AID 1159); conditions: 45 min, higher = more signal, called active from +8 up or from −8 down; also: test concentration not given here
# [19] = biological target: NADPH oxidase 4 (Homo sapiens) (UniProt Q9NPH5); test: NOX4-dependent H2O2 signal modulators, primary screen, NOX inhibitor project, cell-based, HEK293-NOX4, tetracycline-induced, Amplex Red fluorescence (AID 1160); conditions: 45 min, higher = more signal, called active from +8 up or from −8 down
# [20] = biological target: NADPH oxidase 5 (Homo sapiens) (UniProt Q96PH1); test: NOX5-dependent H2O2 signal modulators, primary screen, NOX inhibitor project, cell-based, HEK293-NOX5, Amplex Red fluorescence (AID 1161); conditions: HEK293-NOX5, ionomycin, 45 min, higher = more signal
# NADPH oxidase 5 (Homo sapiens), sequence (Q96PH1 whole entry, looked up): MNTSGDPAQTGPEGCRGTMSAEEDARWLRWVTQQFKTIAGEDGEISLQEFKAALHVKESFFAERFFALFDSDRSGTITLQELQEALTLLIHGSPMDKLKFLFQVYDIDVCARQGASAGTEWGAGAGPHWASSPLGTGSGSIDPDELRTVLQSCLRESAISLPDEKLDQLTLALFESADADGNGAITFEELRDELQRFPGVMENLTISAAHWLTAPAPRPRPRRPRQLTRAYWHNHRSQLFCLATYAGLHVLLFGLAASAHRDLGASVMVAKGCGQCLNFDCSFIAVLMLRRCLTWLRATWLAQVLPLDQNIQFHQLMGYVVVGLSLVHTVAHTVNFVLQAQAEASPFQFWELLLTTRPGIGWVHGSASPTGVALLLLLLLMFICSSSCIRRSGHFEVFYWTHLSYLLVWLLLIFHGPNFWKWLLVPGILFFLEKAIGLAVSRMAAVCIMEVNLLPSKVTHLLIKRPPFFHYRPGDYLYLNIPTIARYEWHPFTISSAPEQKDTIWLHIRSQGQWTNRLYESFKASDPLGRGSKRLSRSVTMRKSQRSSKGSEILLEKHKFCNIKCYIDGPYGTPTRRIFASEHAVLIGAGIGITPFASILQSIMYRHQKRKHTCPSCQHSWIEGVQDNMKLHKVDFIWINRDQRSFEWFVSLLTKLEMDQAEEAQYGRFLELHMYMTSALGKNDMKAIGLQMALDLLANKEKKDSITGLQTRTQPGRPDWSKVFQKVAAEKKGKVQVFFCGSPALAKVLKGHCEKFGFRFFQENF
# NADPH oxidase 4 (Homo sapiens), sequence (Q9NPH5 whole entry, looked up): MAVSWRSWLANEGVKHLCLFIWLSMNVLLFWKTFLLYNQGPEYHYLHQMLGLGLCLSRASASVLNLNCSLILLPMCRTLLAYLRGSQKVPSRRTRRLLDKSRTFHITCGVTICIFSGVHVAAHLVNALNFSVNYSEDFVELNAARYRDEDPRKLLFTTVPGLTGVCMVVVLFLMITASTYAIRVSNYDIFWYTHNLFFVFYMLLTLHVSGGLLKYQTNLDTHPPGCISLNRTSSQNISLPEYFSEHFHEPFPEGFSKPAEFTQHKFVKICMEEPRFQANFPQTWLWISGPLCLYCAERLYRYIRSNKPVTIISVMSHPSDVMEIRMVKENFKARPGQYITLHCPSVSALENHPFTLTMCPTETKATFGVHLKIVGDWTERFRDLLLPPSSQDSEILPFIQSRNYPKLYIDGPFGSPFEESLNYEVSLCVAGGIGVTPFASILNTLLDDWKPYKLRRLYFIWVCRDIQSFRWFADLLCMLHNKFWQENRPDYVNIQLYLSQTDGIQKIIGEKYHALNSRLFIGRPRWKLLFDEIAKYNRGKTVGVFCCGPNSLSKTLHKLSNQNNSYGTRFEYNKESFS
# Torsin-1A (Homo sapiens), sequence (O14656 whole entry, looked up): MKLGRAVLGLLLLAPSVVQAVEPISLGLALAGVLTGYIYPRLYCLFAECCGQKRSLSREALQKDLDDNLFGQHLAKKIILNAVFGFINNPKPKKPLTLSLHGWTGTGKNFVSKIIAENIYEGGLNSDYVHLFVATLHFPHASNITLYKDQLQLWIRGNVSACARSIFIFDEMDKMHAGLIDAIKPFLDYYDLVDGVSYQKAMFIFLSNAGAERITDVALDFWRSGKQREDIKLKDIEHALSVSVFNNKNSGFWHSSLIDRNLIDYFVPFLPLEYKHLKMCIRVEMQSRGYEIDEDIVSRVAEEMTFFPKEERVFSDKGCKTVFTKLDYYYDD
# NADPH oxidase 2 (Homo sapiens), sequence (P04839 whole entry, looked up): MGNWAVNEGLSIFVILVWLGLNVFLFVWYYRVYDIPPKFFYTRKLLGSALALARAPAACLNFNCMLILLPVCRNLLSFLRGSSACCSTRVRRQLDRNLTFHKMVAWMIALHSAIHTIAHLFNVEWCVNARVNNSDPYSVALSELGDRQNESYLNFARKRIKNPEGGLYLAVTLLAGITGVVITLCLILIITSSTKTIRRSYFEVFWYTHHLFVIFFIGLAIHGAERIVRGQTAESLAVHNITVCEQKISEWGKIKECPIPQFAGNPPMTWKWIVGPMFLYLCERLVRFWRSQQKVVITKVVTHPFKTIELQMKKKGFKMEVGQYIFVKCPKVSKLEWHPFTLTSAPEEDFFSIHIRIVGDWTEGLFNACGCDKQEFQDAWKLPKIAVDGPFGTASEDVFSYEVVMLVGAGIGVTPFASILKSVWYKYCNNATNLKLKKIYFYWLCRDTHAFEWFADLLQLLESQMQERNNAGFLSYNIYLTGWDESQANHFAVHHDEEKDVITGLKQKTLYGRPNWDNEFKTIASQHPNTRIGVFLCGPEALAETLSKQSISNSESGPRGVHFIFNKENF
# Streptavidin (Streptomyces avidinii), sequence (P22629 whole entry, looked up): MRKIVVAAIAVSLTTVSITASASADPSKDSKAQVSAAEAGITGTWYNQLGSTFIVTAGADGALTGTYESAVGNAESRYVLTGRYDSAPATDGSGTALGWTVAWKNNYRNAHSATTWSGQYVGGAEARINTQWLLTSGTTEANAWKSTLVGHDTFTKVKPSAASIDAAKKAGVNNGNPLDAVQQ
Compound,composite z-score [1],z-score [2],z-score [3],z-score [4],z-score [5],composite z-score [6],composite z-score [7],composite z-score (Torsin-1A (Homo sapiens) [8]),composite z-score (Torsin-1A (Homo sapiens) [9]),composite z-score [10],z-score [11],composite z-score [12],z-score [13],z-score [14],z-score [15],z-score [16],z-score [17],z-score [18],z-score [19],z-score [20]
COc1ccc(COC(=O)NN=C2C[C@@H](O)[C@@H](O)[C@@H]3[C@@H]4C(=O)N(C(C)(C)C)C(=O)[C@@H]4CC[C@H]23)cc1,-0.0647,-1.47 (inactive),0.439 (inactive),0.876 (inactive),0.479 (inactive),-0.199,-0.151,0.656,-0.178,0.352,0.91 (inactive),0.0169,1.91 (inactive),-1.4 (inactive),0.708 (inactive),-1.93 (inactive),1.25,-0.818 (inactive),0.00608 (inactive),-1.43
C=CCN(C(=O)C(c1cccs1)N(C(=O)/C=C\C(=O)O)c1c(Cl)cccc1CO)c1ccc(OC)cc1 (stereo not given),-0.57 and -0.644,-0.266 (inactive) and 0.28 (inactive),0.894 (inactive),-0.895 (inactive) and -0.346 (inactive),-0.569 (inactive) and 0.595 (inactive),-1.33 and -0.327,-0.336 and -0.0209,-2.86 and -0.746,-1.96 and -2.42,-1.64 and -0.676,1.42 (inactive) and -0.536 (inactive),0.188 and 0.207,-0.363 (inactive) and 2.52 (inactive),-1.53 (inactive) and 0.102 (inactive),-0.806 (inactive) and -0.455 (inactive),-1.39 (inactive) and 0.0841 (inactive),0.312 and 0.429,-0.102 (inactive) and -0.012 (inactive),-1.08 (inactive) and -1.05 (inactive),0.145 and 0.141
Cc1cc2c(nc1C)CCCN2CC(O)CN1CCCc2nc(-c3ccc(Br)cc3)ccc21 (stereo not given),0.573 and 1.08,-0.721 (inactive) and -1.07 (inactive),-0.0664 (inactive) and 0.806 (inactive),0.0167 (inactive) and 0.382 (inactive),-0.362 (inactive) and -0.274 (inactive),1.4 and 1.8,0.496 and 0.639,0.501 and 0.62,0.797 and 0.251,1.13 and 1.11,-0.402 (inactive) and -0.327 (inactive),0.585 and 0.584,12.1 (active) and 8.25 (active),1.55 (inactive) and 0.974 (inactive),1.59 (inactive) and 1.02 (inactive),0.739 (inactive) and 0.394 (inactive),0.0832 and -0.44,1.74 (inactive) and 1.1 (inactive),-1.98 (inactive) and -1.54 (inactive),-2.82 and -2.56
CCC[C@@H]1C[C@@]1(CCC)[C@@H](NC(=O)c1ccc(-c2ccccc2)cc1)c1cccc(Cl)c1,0.585 and -0.0434,-2.34 (inactive) and -1.18 (inactive),-0.439 (inactive) and -0.623 (inactive),0.394 (inactive) and -0.568 (inactive),0.0069 (inactive) and -0.151 (inactive),-0.475 and 0.378,1.13 and -0.0011,0.286 and -0.411,0.322 and 0.104,-0.032 and -0.684,-2.52 (inactive) and -0.473 (inactive),2.19 and 0.345,2.33 (inactive) and 6.65 (inactive),0.011 (inactive) and 0.853 (inactive),0.364 (inactive) and 0.0717 (inactive),0.446 (inactive) and 0.691 (inactive),-0.366 and -0.0422,-1.8 (inactive) and -1.74 (inactive),-2.39 (inactive) and -5.23 (inactive),-1.31 and -1.93
CCCC[C@@H]1CN2[C@@H](CC[C@@H](C)[C@@H]2c2ccc(Br)cc2)C(=O)O1,-0.0248 and 0.0673,-0.216 (inactive) and -0.116 (inactive),0.283 (inactive) and 1.16 (inactive),-0.704 (inactive) and 1.1 (inactive),0.693 (inactive) and 0.189 (inactive),0.119 and 0.117,-0.101 and 0.0074,0.434 and -0.0758,0.458 and 0.139,0.611 and 0.993,-0.247 (inactive) and -1.23 (inactive),-0.0601 and -0.0141,0.952 (inactive) and 1.74 (inactive),-0.255 (inactive) and 0.94 (inactive),0.0015 (inactive) and -0.273 (inactive),0.367 (inactive) and 0.443 (inactive),-1.02 and -0.612,1.18 (inactive) and -0.0488 (inactive),0.883 (inactive) and 0.821 (inactive),0.637 and 0.0426
